We go through 19 molecules from PubChem BioAssay (Tox21).

Values joined by “and” are separate entries in the source; they are usually repeats but may differ in a detail not shown here. Equal values may be shown once. Records with an inconclusive call do not appear. Active and inactive are the calls of the source. The call rests on the fitted dose curve; in most records, active means well fitted cell-killing curve with a large enough effect in the repeat runs (not every such curve was filed as active); inconclusive means weak or mixed curves, or effect the other way; inactive means no such curve, though single readings can be large or run the other way.
On the % scale 0 is the no-effect control and ±100 the full control effect; potency means the concentration at half of the fitted maximal effect.

This experiment can be described thus: qHTS assay to identify small molecule antagonists of the farnesoid-X-receptor (FXR) signaling pathway - cell viability counter screen (AID 743221). Further: nearly all actives have a fitted effect of over 50% in size. The conditions noted are these: FXR-bla HEK293T viability, CellTiter-Glo luminescence, 16 h; series mostly up to 62.6 µM; activity change, negative = cytotoxicity: at the top concentration. Summed up: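 Here viability was scored by luminescence after CellTiter-Glo addition to wells already read for beta-lactamase. Prior treatment: compound plus CDCA (50 uM final), 16 h, 37 C, HEK 293T FXR-bla cells.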
(In general: qHTS replaces the single test concentration by a dilution series.)
On to `CC(C)(c1ccccc1)c1ccc(Nc2ccc(C(C)(C)c3ccccc3)cc2)cc1`, for which the Potency result is “inactive”.

In the case of `CN(C)c1ccc(C(=C2C=CC(=[N+](C)C)C=C2)c2ccccc2)cc1`, the Potency is 617 nM (active) and 1.5 µM (active).

For `CCN(CC)c1ccc2c(C)cc(=O)oc2c1`, the “activity change, negative = cytotoxicity” value is 6.01% (inactive).

Consider `O=C(O[C@@H]1Cc2c(O)cc(O)cc2O[C@@H]1c1cc(O)c(O)c(O)c1)c1cc(O)c(O)c(O)c1`, for which the Potency entry is “inactive”.

As for `CC(C)(C)NCC(O)c1cc(O)cc(O)c1` (centres undefined), the “activity change, negative = cytotoxicity” value is -0.944% (inactive).

Regarding `Oc1c(Cl)cc(Cl)c(Cl)c1Cc1c(O)c(Cl)cc(Cl)c1Cl`, the Potency was 48.9 µM (active).

Turning to `CCCCCCCCCCCCCC[P+](CCCC)(CCCC)CCCC`, the Potency is 21.8 µM (active) and 21.9 µM (active).

Consider `CC(C(O)c1ccc(O)cc1)N1CCC(Cc2ccccc2)CC1` (centres undefined), for which the “activity change, negative = cytotoxicity” value is -12% (inactive).

For the molecule `Nc1ccc2cc3ccccc3cc2c1`, the Potency entry is “inactive”.

Take `Cc1cc(C2(c3cc(C)c(O)cc3C)OS(=O)(=O)c3ccccc32)c(C)cc1O`: the Potency result was “inactive”.

On to `O=C1NCC2(CCN(CCc3ccccc3)CC2)O1`, for which the “activity change, negative = cytotoxicity” value was -4.51% (inactive).

With `O=C(O)c1cc(Cl)cc(Cl)c1`, the “activity change, negative = cytotoxicity” value was -6.87% (inactive).

Take `N[C@@H]1CONC1=O`: the “activity change, negative = cytotoxicity” value was 8.49% (inactive).

`O=C(Oc1ccccc1)c1ccccc1O`: the Potency entry was “inactive”.

Consider `Nc1ccc(O)cc1`, for which the “activity change, negative = cytotoxicity” value was -0.35% (inactive).

In the case of `CC(C)(C)NC(=O)[C@@H]1CN(Cc2cccnc2)CCN1C[C@@H](O)C[C@@H](Cc1ccccc1)C(=O)N[C@H]1c2ccccc2C[C@H]1O`, the Potency entry is “inactive”.

With `CC(C)(C)c1ccc(O)c(C(C)(C)C)c1`, the Potency is 54.9 µM (active).

Take `O`: the Potency entry is “inactive”.

With `CCC(C)(C)C(=O)O[C@H]1C[C@@H](C)C=C2C=C[C@H](C)[C@H](CC[C@@H]3C[C@@H](O)CC(=O)O3)[C@H]21`, the Potency is 11 µM (active).
